CtBP-E1A inh – qHTS Assay for Inhibitors of the CtBP/E1A Interaction; CtBP / adenovirus E1A interaction (AlphaScreen); activity change, % (no concentration beside the values); AlphaScreen GST-E1A/His-CtBP binding, 1536-well; hits give low values; 340,000 tested, 0.49% active; in the data active = activity change below about -65%; inconclusive = mostly about -30% to -63%; note: % is set by controls: 0 for no effect and ±100 for the full control effect
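Homogeneous bead-based format: GST-tagged E1A captured on glutathione donor beads, His-tagged CtBP on nickel acceptor beads; compounds precede bead addition by 2 h at 37 °C.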
Six1-Eya2 blk – qHTS Assay for Inhibitors of the Six1/Eya2 Interaction; Homeobox protein SIX1 (Homo sapiens) + Protein phosphatase EYA2 (Homo sapiens), …; AlphaScreen GST-Six1/His-Eya2 binding, biochemical; hits give low values; activity change, % (no concentration beside the values); 360,000 tested, 0.56% active; AID 651725, 2012; in the data active = activity change below about -65%; inconclusive = mostly about -30% to -63%; note: % is set by controls: 0 for no effect and ±100 for the full control effect
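AlphaScreen with GST-Six1 and His-Eya2 (5X mix: 250 nM and 500 nM), glutathione donor and nickel acceptor beads; buffer 50 mM Tris pH 8.0, 300 mM NaCl, 1 mM TCEP; 1 h at 37 C in the dark.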
CBFb RUNX1 block – qHTS Assay for Compounds Blocking the Interaction Between CBF-beta and RUNX1 for the Treatment of Acute Myeloid Leukemia; 230,000 tested, under 10 active; AlphaScreen CBFb-His/RUNX1-biotin binding, biochemical; Potency, µM (top dose mostly 59.8 µM), without a hit: top-dose activity, negative = inhibition, hits mostly inhibitors; AID 1477, 2009; note: % of control where 0% means no effect
Target sequence (Q01196 whole entry, looked up): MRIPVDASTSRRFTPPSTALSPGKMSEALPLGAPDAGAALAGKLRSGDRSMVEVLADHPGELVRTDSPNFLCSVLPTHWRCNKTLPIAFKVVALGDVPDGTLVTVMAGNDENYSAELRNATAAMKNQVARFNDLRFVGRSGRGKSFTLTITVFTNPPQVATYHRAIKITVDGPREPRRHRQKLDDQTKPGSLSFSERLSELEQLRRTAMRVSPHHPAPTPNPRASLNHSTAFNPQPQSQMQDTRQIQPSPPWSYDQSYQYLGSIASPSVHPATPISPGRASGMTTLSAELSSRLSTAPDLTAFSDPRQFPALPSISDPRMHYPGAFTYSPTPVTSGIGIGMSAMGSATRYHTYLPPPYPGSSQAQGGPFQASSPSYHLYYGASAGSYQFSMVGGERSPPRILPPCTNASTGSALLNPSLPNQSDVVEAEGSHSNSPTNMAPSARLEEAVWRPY
Target sequence (Q13951 whole entry, looked up): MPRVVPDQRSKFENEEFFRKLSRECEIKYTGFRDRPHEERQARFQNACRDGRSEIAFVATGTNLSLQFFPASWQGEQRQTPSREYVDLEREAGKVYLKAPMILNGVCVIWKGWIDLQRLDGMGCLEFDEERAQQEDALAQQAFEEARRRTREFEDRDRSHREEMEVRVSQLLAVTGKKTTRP
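Compounds were screened at multiple concentrations against a preformed CBF-beta(His)/RUNX1(biotin) complex (30 nM of each) for 15 min at room temperature, followed by 90 min with nickel and streptavidin beads and AlphaScreen reading.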
RORgamma inh – qHTS for inhibitors of ROR gamma transcriptional activity. Drosophila S2 Gal4-RORgamma UAS-luciferase reporter, 20 h. Potency, µM (highest dose often 53.6 µM), for the others: top-dose activity change, negative = inhibition, hits mostly inhibitors. 310,000 tested, 5.4% active; note: potency is the fitted concentration of half-maximal effect; % is set by controls: 0 for no effect and ±100 for the full control effect; nearly all actives have a fitted effect of over 60% in size
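Luciferase reporter read in Schneider cells carrying Gal4-RORγ (mouse) and UAS-Photinus luciferase; cells given compound 1 h before 700 uM copper sulfate induction, then incubated 20 h at ambient temperature.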
MBNL1-CUG inh – qHTS Assay for Inhibitors of MBNL1-poly(CUG) RNA binding. 280,000 tested, 0.036% active. TR-FRET MBNL1-His/biotin-(CUG)12 binding, 665/545 ratio. Potency, µM (doses to about 57.5 µM), for inactives: at the top dose activity change, negative = inhibition, actives largely listed as inhibitors. Muscleblind-like protein 1 (Homo sapiens), Q9NR56; active = well fitted inhibition curve with a large enough effect in the signal ratio, with a control signal flat, not every such curve was filed as active; inconclusive = small, poorly fitted or top-dose-only effect, or effect the other way, or a change in a side signal; inactive = no such curve, though single readings can be large or run the other way; the % refers to the signal ratio; note: potency is the fitted concentration of half-maximal effect; % is set by controls: 0 for no effect and ±100 for the full control effect
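MBNL1-His + Biotin-(CUG)12, cpd titration 92 nM–58 uM; Tb anti-His Ab 0.055 ng/ul, SA-XL665 5 nM (final); 60 min RT; ratiometric 665/545 nm, Ex 340 nm; normalized to buffer and full-complex controls.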
VP16 counter – VP16 counterscreen qHTS for inhibitors of ROR gamma transcriptional activity; 310,000 tested, 3.5% active; Drosophila S2 Gal4-VP16 UAS-luciferase, luminescence, 20 h; Potency, µM (doses to about 53.6 µM), for inactives: at the highest dose activity, negative = inhibition, hits mostly inhibitors;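 note: Gal4-VP16 expression switched on by copper sulfate through the metallothionein promoter; potency is the fitted concentration of half-maximal effect; % is set by controls: 0 for no effect and ±100 for the full control effect; nearly all actives have a fitted effect of over 50% in size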
Active calls of the source: *; ? = inconclusive; nt = not tested or not shown; [ ] = another dose, or the depositor's remark. The list is not random: actives were taken first. Their share in the collection is about 5.5%. Unless noted, calls come from the whole dose curve; as a rule, active = well fitted curve in the direction sought with a large enough effect; inconclusive = small, poorly fitted or top-dose-only effect, or another doubt; inactive = no such curve, though single readings can be large; an effect the other way counts as inactive or inconclusive.

SMILES | CtBP-E1A inh | Six1-Eya2 blk | CBFb RUNX1 block | RORgamma inh | MBNL1-CUG inh | VP16 counter
CCc1nnc(NC(=O)CSc2nnc(COc3ccccc3C)o2)s1 | -9 | -2 | 1% | 11µM* | -7% | ?
Cc1cc(N2CCCCC2)n2nc(C)c(-c3ccccc3)c2n1 | 40 | 39 | 14% | -19% | 9% | -4%
Cc1occc1C(=O)N/N=C/C=C\c1ccccc1[N+](=O)[O-] | -1 | -4 | -6% | ? | ? | ?
CCc1nnc(NC(=O)c2nc(S(=O)(=O)Cc3cccc(C)c3)ncc2Cl)s1 | -3 | -19 | nt | 13µM* | ? | 7.9µM*
CCC1CCCCN1S(=O)(=O)c1ccc(C(=O)Nc2nnc(-c3ccccc3Cl)o2)cc1 (configuration not stated) | -9 | -3 | 1% | 0.28µM* | -9% | 0.0079µM*
CCOc1ccc2nc(N/C(N)=N/C(=S)Nc3ccc(C)c(C)c3)nc(C)c2c1 | -10 | 3 | -4% | 1.8µM* | -2% | ?
Cc1ccn(CC(=O)N/N=C/c2cc([N+](=O)[O-])ccc2O)n1 | -93* | -90* | ? | ? | ? | 8.9µM*
Cc1ccc(NN2C(=O)C=C(c3ccccc3)C2=O)cc1 | -1 | 3 | -10% | 3.5µM* | -3% | 5µM*
C/C(=N\O)C(=O)NCc1ccccn1 | 0 | -7 | 9% | 7%[0.365 µM] | -3% | nt
C=CCn1c(SCC(=O)Nc2ccc(-c3nc4ccc(C)cc4s3)cc2)nnc1-c1ccccc1 | 12 | ? | -23% | 14µM* | ? | 13µM*
COc1cc(/C=C(\C#N)C(=O)NC2CCCCC2C)ccc1OS(=O)(=O)c1ccc(C)cc1 (configuration not stated) | 0 | 9 | 0% | ? | 1% | 11µM*
Nc1ncnc(Sc2ncccn2)c1[N+](=O)[O-] | 5 | 8 | 2% | 4µM* | ? | 7.1µM*
CC(C)N(Cc1ccccc1)C(=S)NC1CCCCC1 | 0 | 2 | 13% | 13µM* | -6% | ?
S=c1[nH]nc(-c2ccco2)n1-c1ccc(Br)cc1 | -2 | 2 | nt | nt | nt | nt
S=C(NCCSCc1ccc(Cl)cc1)Nc1ccccc1 | 4 | -10 | 6% | 2.5µM* | -2% | 11µM*
Cc1ccsc1/C=N/NC(=O)c1ccncc1 | -13 | -14 | -18% | 3.5µM* | ? | 7.1µM*
CC(C)C[C@H]1CNC(=O)C(=O)N1C[C@@H]1CCCN1C[C@H](Cc1ccccc1)N1C[C@H](Cc2ccccc2)N(CCc2ccccc2)C(=O)C1=O | -2 | -1 | nt | nt | nt | nt
CCc1ccc(-c2nc(CSCC(=O)NCc3ccco3)c(C)o2)cc1 | -4 | -14 | 0% | 0.4µM* | 1% | 2µM*
CCOc1ccccc1-c1cc(-c2n[nH]c(=S)n2CC)c2ccccc2n1 | 0 | -7 | -8% | 5.6µM* | 10% | -16%
C=C(C)CNC(=S)NNC(=O)c1ccncc1 | nt | 3 | 2% | ? | -3% | -7%
Clc1ccc2nc(C3CCCCC3)c(CC3CCCCC3)n2c1 | 0 | 22 | nt | nt | nt | nt
O=C(NNC1=C(C(=O)C(F)(F)F)CCC1)c1ccc(Br)cc1 | 26 | -4 | 3% | ? | 0% | ?
Nc1ncnc(Sc2ccccc2)c1[N+](=O)[O-] | -3 | 1 | 0% | 10µM* | ? | ?
O=C(CNc1ccccc1)N/N=C/c1cn(-c2ccccc2)nc1-c1ccccc1 | -2 | 4 | 1% | -4%[10 µM] | nt | 1µM*
CNC(=O)c1[nH]cnc1C(=O)N[C@@H](Cc1ccccc1)C(=O)OC(C)(C)C | 0 | -16 | 13% | 7.9µM* | -6% | ?
SMILES | CtBP-E1A inh | Six1-Eya2 blk | CBFb RUNX1 block | RORgamma inh | MBNL1-CUG inh | VP16 counter
Cc1ccc(C)c(-n2cc(CNCCCn3cccn3)c(-c3ccccc3)n2)c1 | -8 | -6 | 5% | 10µM* | -1% | -7%
CCC(C)(C)n1nnnc1C(c1cccs1)N1CCc2ccccc21 (configuration not stated) | 4 | -20 | -1% | ? | -9% | 11µM*
OC(c1cccc(F)c1)c1ncc(-c2ccc(Oc3ccccc3)cc2)[nH]1 (configuration not stated) | -14 | ? | nt | nt | nt | nt
Cc1sc(NC(=O)c2ccccc2)c(C(c2ccc(Cl)cc2)N2CCN(CCO)CC2)c1C (configuration not stated) | -13 | -24 | 4% | ? | nt | 22µM*
Cc1ccc(NC(=O)c2nnn(-c3ccc4c(c3)OCCO4)c2N)cc1 | -13 | -2 | nt | -23% | -5% | 3%
CCNC(=S)N=Nc1c(O)[nH]c2ccc([N+](=O)[O-])cc12 | -87* | -84* | -8% | 2µM* | nt | 11µM*
O=C1CSC(=S)N1/N=C/C=C/c1ccccc1 | -28 | -15 | ? | 2.5µM* | 12%[11.5 µM] | ?
COc1ccc(-n2nc(C(=O)NCC(=O)N3CC(C)CC(C)C3)c3ccccc3c2=O)cc1 (configuration not stated) | 0 | 3 | nt | 29% | ? | -4%
Cc1ccc(Cn2ccc(=O)c(Cc3c(Cl)cccc3Cl)c2C)cc1 | -1 | 1 | 2% | 28% | -16% | -14%
O=C(c1ccccc1F)N1CCN(c2ccc([N+](=O)[O-])c(NCc3cccnc3)c2)CC1 | 1 | -2 | -17% | 26% | nt | -6%
CC(C)NC(=S)NN=C1CCC(c2ccccc2)CC1 (configuration not stated) | -6 | -10 | -10% | 5.6µM* | 3% | 11µM*
Cc1ccc(C)c(N2C(=O)CC(Cc3ccccc3)C2=O)c1 (configuration not stated) | 3 | -1 | nt | 1% | -9% | -9%
COc1ccc(C2c3c(ncn(Cc4ccco4)c3=N)Oc3ccc4ccccc4c32)cc1 (configuration not stated) | 4 | -16 | -1% | 18µM* | -3% | 8.9µM*

Source: PubChem BioAssay
